Measured values published in PubChem BioAssay AID1672 (Johns Hopkins Ion Channel Center, 2009).
The campaign covered roughly 310,000 compounds. About 2,600 (0.84%) were called active.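 How the source made its calls: active means fluorescence ratio B-score at or below minus 3 SD of library scores, with starting-brightness B-score within 2 SD (cut at about -4.2 in these data); inactive means the rest.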 The full list was thinned out, with actives kept by preference.

What follows are compounds tested against Inward rectifier potassium channel 2 (Mus musculus) (UniProt P35561) (assay: blocks the mouse Kir2.1 inward-rectifier potassium channel (AID 1672;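 further: channel flux triggered by added potassium and thallium sulfate stimulus; B-score of peak minus minimum fluorescence over baseline after thallium stimulus; more negative B-score means stronger Kir2.1 block with less thallium influx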)). Conditions: HEK293-Kir2.1, FluxOR thallium flux fluorescence; at 10 µM; stronger effect = lower value.
Sequence of Inward rectifier potassium channel 2 (Mus musculus) (P35561 whole entry, looked up): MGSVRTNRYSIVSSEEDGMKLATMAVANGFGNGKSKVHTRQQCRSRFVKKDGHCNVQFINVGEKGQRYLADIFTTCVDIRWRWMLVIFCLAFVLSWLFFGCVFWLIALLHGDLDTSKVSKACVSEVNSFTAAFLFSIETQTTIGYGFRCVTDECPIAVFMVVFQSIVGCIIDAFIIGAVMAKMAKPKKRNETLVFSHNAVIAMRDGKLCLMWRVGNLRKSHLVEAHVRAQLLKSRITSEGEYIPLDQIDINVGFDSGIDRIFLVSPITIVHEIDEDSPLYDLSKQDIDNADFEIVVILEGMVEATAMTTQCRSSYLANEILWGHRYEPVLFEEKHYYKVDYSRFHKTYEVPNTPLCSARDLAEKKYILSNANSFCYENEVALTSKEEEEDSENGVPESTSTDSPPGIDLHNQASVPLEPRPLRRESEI
For `CCN(CC(=O)Nc1cc(Cl)ccc1C)C(=O)CN1C(=O)NC2(CCCC2)C1=O`, the B-score was -1.31 (inactive). With `Cc1ccc(SC(C)C(=O)NCc2ccc(F)cc2)cc1` (stereo unspecified) the B-score was -0.79 (inactive). With `CC(C)(C)c1cc2cccnc2n1Cc1ccccc1` the B-score was -3.38 (inactive). In the case of `Brc1cnc2ccccc2c1N1CCCCC1`, the B-score is reported as 0.77 (inactive). With `Cc1csc(NC(=O)c2ccc(C)s2)n1` the B-score was 0.01 (inactive). In the case of `COc1ccccc1C(CNC(=O)c1cccc(NS(=O)(=O)c2ccc(Br)cc2)c1)N(C)C` (stereo unspecified), the B-score is reported as -1.8 (inactive). In the case of `COc1cccc(CN(C)CC(=O)Nc2ccccc2C(=O)Nc2ccccc2)c1`, the B-score is reported as 0.2 (inactive). With `COc1ccc(Nc2ncnc3sc(C)cc23)cc1` the B-score was -6.13 (active). In the case of `COc1cccc(CC2(CO)CCCN(Cc3nc(-c4cccs4)oc3C)C2)c1` (stereo unspecified), the B-score is reported as -0.22 (inactive). For `COc1ccc(-c2n[nH]c(C)c2-c2ccccc2OC)c(O)c1`, the B-score was -2.01 (inactive). `Cc1nn(CCOc2ccccc2)c(=O)n1-c1ccccc1F` was tested, and the B-score was -0.66 (inactive). With `CC(=O)N(C1=C(Cl)C(=O)c2ccccc2C1=O)c1ccc(C(=O)O)cc1` the B-score was -11 (active). In the case of `O=C1CC2(CCN(C(=O)COc3ccc(F)cc3)CC2)Oc2ccccc21`, the B-score is reported as -0.48 (inactive). With `COc1ccc(C(CNC(=O)c2cccc(S(=O)(=O)Nc3ccccc3Cl)c2)N2CCOCC2)cc1` (stereo unspecified) the B-score was 0.72 (inactive). With `O=C(NC1CCCC1)C1CCN(C(=O)Nc2cccc(Cl)c2)CC1` the B-score was -1.63 (inactive). `COc1ccc(CCC(C)N2CCc3ccccc3C2)cc1` (stereo unspecified) was tested, and the B-score was -8.02 (active). In the case of `O=C1CSC(c2ccccc2)N1c1nc(-c2ccc(Cl)cc2Cl)cs1` (stereo unspecified), the B-score is reported as 0.4 (inactive). `CCC(=O)OCc1c(C(F)(F)F)nn(C)c1Oc1cccc(C(F)(F)F)c1` was tested, and the B-score was -6.22 (active). For `COc1ccc(-c2c(C#Cc3ccccc3)c3ccccc3n2C)cc1`, the B-score was 0.01 (inactive). `Nc1ccccc1Sc1ccc(C(F)(F)F)cc1[N+](=O)[O-]` was tested, and the B-score was -2.03 (inactive). In the case of `COc1cc(CNCc2cccs2)cc(Br)c1OC`, the B-score is reported as -1.78 (inactive). For `CC(C)(C)NCc1cc(Br)ccc1OC1CCCC1`, the B-score was -4.79 (active). `CC(C)(C)c1cc2cccnc2n1Cc1cccc(F)c1` was tested, and the B-score was -5.77 (active). `Cc1cc(C)cc(NC(=O)CSc2ccccc2)c1` was tested, and the B-score was 0.12 (inactive). In the case of `CN(C)CCOc1ccc(Cl)cc1C(C)(C)C`, the B-score is reported as -4.91 (active). In the case of `Cn1ccsc1=NC(=O)c1cc(S(=O)(=O)N2CCOCC2)ccc1Cl`, the B-score is reported as -1.21 (inactive). For `COc1ccc(F)c(-c2nc(CN3CCC(c4ccccc4)CC3)c(C)o2)c1`, the B-score was -6.63 (active). `C#CCNC(=O)[C@H](Cc1ccc(C(=O)c2ccccc2)cc1)NC(=O)OC(C)(C)C` was tested, and the B-score was -2.31 (inactive). `CCCCCCn1c(CN2CCCCC2)nc2c1c(=O)n(C)c(=O)n2C` was tested, and the B-score was -1.63 (inactive). For `Cc1ccc(Nc2c3c(nc4ccccc24)CCC3)cc1`, the B-score was -15.2 (active). For `S=C(Nc1ccc(Br)cc1Cl)NC1CCN(Cc2ccccc2)CC1`, the B-score was -0.65 (inactive). `CN(C)CCOC1c2ccccc2-c2ccccc21` was tested, and the B-score was 0.04 (inactive). `COc1cccc(CNC(=O)C(=O)NCCC2CCCCN2S(=O)(=O)c2ccc(C)cc2)c1` (stereo unspecified) was tested, and the B-score was -0.02 (inactive). With `CCN1C(=O)[C@@H]2[C@@H](c3ccc(-c4ccccc4)cc3)N3CCCC[C@@]3(C(=O)OC)[C@@H]2C1=O` the B-score was 2.48 (inactive). `CCc1nnc(NS(=O)(=O)c2ccc(NC(=O)c3cccc(OC(F)(F)C(F)F)c3)cc2)s1` was tested, and the B-score was -0.69 (inactive). In the case of `C=CCNC(=S)/N=c1/ccccn1Cc1ccccc1`, the B-score is reported as -6.6 (active). With `COc1ccc(NC(=S)NCC2CCN(c3ccc(OC)cc3)C2)cc1` (stereo unspecified) the B-score was 1.12 (inactive). `CC(NC(=O)CCCC1CCCCC1)c1ccc(S(N)(=O)=O)cc1` (stereo unspecified) was tested, and the B-score was -5.32 (active). For `Cn1c(-c2ccco2)nc2cc3ccccc3cc21`, the B-score was 0.04 (inactive). For `COc1ccc2c(c1)C(C)=CC(C)(C)N2C(=O)CNCc1ccc2c(c1)OCO2`, the B-score was -6.62 (active). For `Cc1ccc(OCCCn2c(=O)oc3ccccc32)cc1`, the B-score was -1.92 (inactive). For `COc1cccc(NC(=O)CSc2nccn(-c3ccc4c(c3)OCCO4)c2=O)c1`, the B-score was -0.69 (inactive). `CC1=NCCN1S(=O)(=O)c1cccc([N+](=O)[O-])c1` was tested, and the B-score was 0 (inactive). In the case of `CCOC(=O)N1CCN(C(=O)c2ccccc2SCC(=O)NCC2CCCCC2)CC1`, the B-score is reported as -1.08 (inactive). In the case of `Cc1ccc(-n2c(Cc3cccs3)nnc2SCC(=O)OC(C)C)cc1`, the B-score is reported as -2.12 (inactive). With `CCN(CC)C(=O)CN(c1cccc([N+](=O)[O-])c1)S(=O)(=O)c1ccccc1` the B-score was 1.08 (inactive). With `CCN(CC(=O)Nc1ccccc1C(F)(F)F)C(=O)CSCc1c(C)noc1C` the B-score was -0.18 (inactive). For `CSc1ccc(CN(C)CC(=O)NCc2ccc(F)cc2)cc1`, the B-score was -4.3 (active). `CCN1CCN(CCNC(=O)c2ccc3c(c2)NC(=O)/C(=C\c2ccc(OC)c(OC)c2)S3)CC1` was tested, and the B-score was -0.6 (inactive). In the case of `CC1(C)CC[C@]2(C(=O)O)CC[C@]3(C)C(=CCC4[C@@]5(C)CC[C@H](O)C(C)(C)C5[C@H](O)C[C@]43C)[C@@H]2C1` (stereo partly specified), the B-score is reported as -0.05 (inactive). `COC(=O)c1ccc(NS(=O)(=O)c2cc3c4c(c2)C(C)C(=O)N4CCC3)cc1` (stereo unspecified) was tested, and the B-score was -0.99 (inactive). With `COc1ccc(NS(=O)(=O)c2ccc(C)c(C(=O)N(C)Cc3ccc(OC)cc3OC)c2)cc1` the B-score was 0.75 (inactive). In the case of `Cc1cccc(NC(=O)c2ccc(S(=O)(=O)N(C)CC3CCCO3)cc2)c1C` (stereo unspecified), the B-score is reported as 1.86 (inactive). For `CCOc1ccc(NS(=O)(=O)c2ccc(C(=O)NCC(c3ccccc3OC)N3CCCC3)cc2)cc1` (stereo unspecified), the B-score was -0.36 (inactive). In the case of `CN(C)C(CNC(=O)c1cccc(S(=O)(=O)Nc2ccc(Br)cc2)c1)c1ccco1` (stereo unspecified), the B-score is reported as 0.84 (inactive). With `CSCC(=O)N1CCCC(C(=O)c2cc(F)ccc2F)C1` (stereo unspecified) the B-score was 1.27 (inactive). `Cc1ccc(OCC(O)CN2CCN(CC(O)COc3ccc(C)cc3Cl)CC2)c(Cl)c1` (stereo unspecified) was tested, and the B-score was 0.66 (inactive). With `Cc1ccc(NC(=O)COc2coc(CN3CCc4ccccc4C3)cc2=O)cc1Cl` the B-score was -0.37 (inactive). For `CC1CN(CCCOc2ccccc2-c2ccccc2)CC(C)O1` (stereo unspecified), the B-score was -4.04 (inactive). In the case of `COc1cc(C(=O)N(C)Cc2cccc(OC)c2OC)ccc1OCC(=O)Nc1cccc(C(F)(F)F)c1`, the B-score is reported as 1.36 (inactive). For `CCCCN(C(=O)c1ccc(S(=O)(=O)N2CCOCC2)cc1)C1CCS(=O)(=O)C1` (stereo unspecified), the B-score was -1.08 (inactive).
